The text below walks through data of PubChem BioAssay (NCI).

This is part of a sample that, as a whole, favours compounds with a hit. Of some 83,000 tested, about 20% had one in any assay.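 Treatment: one concentration, 48 hours, 96-well format. Scoring: percent growth, with anything below 10 considered active.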 A number with no mark means an inactive call. The source made the active and inactive calls.

Test systems include BT-549 breast; MDA-MB-435 melanoma; SW-620 colon; MCF7 breast; HCC-2998 colon; KM12 colon; HCT-116 colon.
Common to all, as to experiment: NCI-60 one-dose screen, 48 h (100 = growth as untreated, 0 = no growth, -100 = all killed)
Common to all, as to conditions: 10 µM

With `CN(C)CCN=c1nc2c(c(N)n1-c1ccccc1)c(=S)n(-c1ccccc1)c(=S)n2-c1ccccc1`, the growth was 4.45% (active) in the test on BT-549 breast; -64.5% (active) with MDA-MB-435 melanoma; -59.1% (active) in the test on SW-620 colon; 17.9% in the test on MCF7 breast; -39.6% (active) with HCC-2998 colon; 0.204% (active) with KM12 colon.

As for `COc1ccc(-c2nc3ncccn3c2-c2nnc(-c3ccsc3C)o2)cc1`, the growth in the test with BT-549 breast was 63.6%; in the test with MDA-MB-435 melanoma it was 94.6%; in the test with SW-620 colon, 94.6%; in the test on HCT-116 colon it was 88.9%; with HCC-2998 colon, 102%; in the test with KM12 colon it was 98.6%.

Consider `O=C1C(c2ccccc2)C2C=CC(C2)N1O` (stereo not drawn), for which the growth with BT-549 breast was 136%; in the test on MDA-MB-435 melanoma, 107%; in the test with SW-620 colon, 109%; in the test on MCF7 breast it was 104%; in the test with HCC-2998 colon, 103%; in the test on KM12 colon it was 108%.

For the compound `O=C(CNC(=O)OCc1ccccc1)NCC(=O)Oc1ccc([N+](=O)[O-])cc1`, the growth was 101% with BT-549 breast; 98.4% in the test with MDA-MB-435 melanoma; 95.9% with SW-620 colon; 95.8% in the test with MCF7 breast; 102% in the test with KM12 colon.

Consider `S=c1[nH]ccn1-c1c(Cl)cccc1Cl`, for which the growth was 88.9% in the test with BT-549 breast; 97.3% in the test on MDA-MB-435 melanoma; 106% in the test on SW-620 colon; 97.8% with MCF7 breast; 99.5% in the test on HCC-2998 colon; 104% with KM12 colon.

In the case of `CCOC(=O)C(=Cc1ccc(Br)cc1)C(=O)OCC`, the growth with BT-549 breast is -43.3% (active); with MDA-MB-435 melanoma, -4.37% (active); in the test with SW-620 colon it was -71.2% (active); in the test with MCF7 breast it was 0.372% (active); in the test on HCC-2998 colon it was -82.2% (active); with KM12 colon, -25.3% (active).

As to `CCOC(=O)C1(CC(C)C)CCOC1=O` (stereo not drawn), the growth in the test with BT-549 breast is 105%; with MDA-MB-435 melanoma it was 104%; in the test on SW-620 colon, 98.3%; in the test on MCF7 breast it was 93.5%; in the test on HCC-2998 colon, 106%; in the test with KM12 colon, 99.3%.

`COc1ccc(C(=O)/C=C/c2cc(-c3cc(OC)c(OC)c(OC)c3)n[nH]2)cc1`: the growth is 14.4% in the test on BT-549 breast; 15.6% in the test on MDA-MB-435 melanoma; -37.6% (active) with SW-620 colon; 16.5% in the test with MCF7 breast; 91.3% in the test on HCC-2998 colon; -60.1% (active) in the test with KM12 colon.

In the case of `CC(=O)n1c(-c2ccc(Cl)c(Cl)c2)cn(-c2ccc(Cl)cc2)c1=O`, the growth is 0.373% (active) in the test with BT-549 breast; 32% with MDA-MB-435 melanoma; 38.7% with SW-620 colon; 17.8% with HCT-116 colon; 21.6% with HCC-2998 colon; 49.8% in the test with KM12 colon.

As for `COc1ccc(Nc2ncnc3c2c(SC)nn3-c2ccccc2)cc1`, the growth in the test on BT-549 breast was 96.5%; in the test with MDA-MB-435 melanoma, 97.8%; in the test on SW-620 colon, 103%; with MCF7 breast it was 103%; with HCC-2998 colon, 103%.

Turning to `CN(Cc1ccccc1)Cc1ccc([N+](=O)[O-])cc1I`, the growth in the test on BT-549 breast is 87.7%; in the test on MDA-MB-435 melanoma it was 102%; in the test on SW-620 colon, 89%; with MCF7 breast, 91.6%; in the test with HCC-2998 colon, 106%; with KM12 colon, 93.2%.

Regarding `Cc1ccc(C(=O)N2C/C(=C/c3ccccc3)C(=O)/C(=C/c3ccccc3)C2)cc1`, the growth in the test on BT-549 breast was 49.2%; with MDA-MB-435 melanoma it was -14.1% (active); in the test on SW-620 colon, 15.8%; in the test on MCF7 breast it was 7.53% (active); in the test with HCC-2998 colon, -48% (active).

On to `Nc1ncnc2[nH]c(=O)[nH]c12`, for which the growth is 122% with BT-549 breast; 96.4% in the test on MDA-MB-435 melanoma; 110% in the test with SW-620 colon; 100% in the test with MCF7 breast; 111% with HCC-2998 colon; 99.8% in the test with KM12 colon.

For `CC12O[C@H](C[C@@H](O)[C@H]1O)n1c3ccccc3c3c4c(c5c6ccccc6n2c5c31)C(=O)N(CCCN)C4=O`, the growth was 72.9% in the test on BT-549 breast; 32.5% with MDA-MB-435 melanoma; 20.4% with SW-620 colon; 13.4% in the test on HCT-116 colon; 44.8% with HCC-2998 colon; 38% in the test with KM12 colon.

Turning to `COc1ccc2c(c1)/C(=C\c1c[nH]c3ccc(OC)cc13)C(=O)N2`, the growth in the test on BT-549 breast is 57.7%; in the test on MDA-MB-435 melanoma, -11.5% (active); in the test on SW-620 colon it was 15.1%; in the test on MCF7 breast, 29.6%; in the test with HCC-2998 colon, 49.4%; in the test on KM12 colon, 10.1%.

With `COc1ccc(-c2nc3sc(C4CC4)nn3c2/C=C2/C(=O)Nc3ccc(OC)cc32)cc1`, the growth was 40.1% in the test with BT-549 breast; 61.6% with MDA-MB-435 melanoma; 77.7% with SW-620 colon; 30.1% in the test with MCF7 breast; 104% in the test on HCC-2998 colon; 77.8% with KM12 colon.

Take `N=c1c2c(-c3ccccc3)c(-c3ccccc3)n(Cc3ccccc3)c2ncn1CCCO`: the growth in the test on BT-549 breast is 88.5%; in the test with MDA-MB-435 melanoma it was 34.2%; in the test on SW-620 colon it was 21.6%; in the test on MCF7 breast it was 2.77% (active); in the test on HCC-2998 colon, 64.3%; with KM12 colon, 29.9%.

Regarding `O=C(Nc1cccc(-n2cc(-c3ccncc3)c(-c3ccc(O)c(Cl)c3)n2)c1)c1ccc(N2CCOCC2)c(C(F)(F)F)c1`, the growth was 47.2% in the test on BT-549 breast; 53.9% in the test with MDA-MB-435 melanoma; 36.3% with SW-620 colon; 24.6% with MCF7 breast; 14.9% with KM12 colon.

`CCCCC(CCCCCC(CCCC)NCc1ccc2c(c1)OCO2)NCc1ccc2c(c1)OCO2` (stereo not drawn): the growth in the test on BT-549 breast is -65.7% (active); in the test on MDA-MB-435 melanoma it was -82.4% (active); with SW-620 colon, -100% (active); in the test on MCF7 breast, -100% (active); with HCC-2998 colon it was -100% (active); with KM12 colon, -100% (active).

As to `O=C(O)c1ccc(Cl)cc1Nc1ccc(F)cc1`, the growth is 32.5% in the test on BT-549 breast; 83.2% in the test with MDA-MB-435 melanoma; 94.6% with SW-620 colon; 76.7% in the test with MCF7 breast; 81.9% in the test with HCC-2998 colon; 74.5% in the test on KM12 colon.

As to `Nc1nccc(Nc2ccccc2)n1`, the growth in the test with BT-549 breast is 103%; with MDA-MB-435 melanoma, 107%; in the test with SW-620 colon, 106%; with HCT-116 colon, 109%; with HCC-2998 colon, 114%; in the test on KM12 colon it was 101%.

On to `COc1cc(Cc2cc(-c3ccc(Cl)cc3)n[nH]c2=O)ccc1O`, for which the growth in the test with BT-549 breast is 95.2%; with MDA-MB-435 melanoma, 110%; with SW-620 colon it was 109%; with MCF7 breast, 87.2%; in the test with HCC-2998 colon, 131%; in the test on KM12 colon it was 105%.
